# Assay results taken from PubChem BioAssay.
# Activity calls are given as the source filed them.
# Columns and labels:
# [1] = E. coli DRC41 culture turbidity changes, primary screen, E. coli filamentation inducer project, strain DRC41, OD650, 48 h (AID 1152);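 further: E. coli MC1000 strain DRC41 lacking acrAB efflux pump and sulA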; details: E. coli DRC41 (acrAB sulA), higher = more signal, called active from +8 up or from −8 down
# [2] = small-molecule binders of probe aLefty1, primary screen, biochemical, small-molecule microarray, 635/667 nm fluorescence (AID 1153); details: higher = more signal;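 further: score merges spot fluorescence with signal-to-noise ratio from the scanned slide images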
# [3] = PSAC antagonists in infected red cells, primary screen, cell-based, P. falciparum Indochina, OD700, 1 h (AID 1154); details: P. falciparum Indochina infected RBC osmotic lysis, higher = more signal, called active from +8 up or from −8 down
# [4] = PSAC antagonists in infected red cells, primary screen, cell-based, P. falciparum Indochina, OD700, 2 h (AID 1155);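 further: lysis reports solute entry through the parasite surface anion channel PSAC; channel blockers reduce lysis of infected cells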; details: P. falciparum Indochina infected erythrocytes, osmotic lysis OD700; higher = more signal, called active from +8 up or from −8 down
# [5] = osmotic lysis modulators in infected erythrocytes, primary screen, PSAC antagonist project, cell-based, P. falciparum Indochina, OD700, 3 h (AID 1156); details: higher = more signal, called active from +8 up or from −8 down
# [6] = PSAC antagonists in infected red cells, primary screen, cell-based, P. falciparum Indochina, OD700, 18 h (AID 1157); details: P. falciparum Indochina infected erythrocytes, osmotic lysis OD700, 18 h; higher = more signal, called active from +8 up or from −8 down
# [7] = modulators of S6 phosphorylation in cells, primary screen, cell-based, A549, cytoblot, luminescence, serum-stimulated (AID 1158); details: A549 phospho-S6 cytoblot, 5 h, higher = more signal;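 further: serum-stimulated A549 lung adenocarcinoma cells; signal is phosphorylated S6 detected by cytoblot immunostaining with HRP secondary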
# [8] = target: NADPH oxidase 2 (Homo sapiens) (UniProt P04839); experiment: NOX2-dependent H2O2 signal modulators, primary screen, NOX inhibitor project, cell-based, HEK293-NOX2, PMA-stimulated, Amplex Red fluorescence (AID 1159); details: 45 min, higher = more signal, called active from +8 up or from −8 down; further: test concentration not given here
# [9] = target: NADPH oxidase 4 (Homo sapiens) (UniProt Q9NPH5); experiment: NOX4-dependent H2O2 signal modulators, primary screen, NOX inhibitor project, cell-based, HEK293-NOX4, tetracycline-induced, Amplex Red fluorescence (AID 1160); details: 45 min, higher = more signal, called active from +8 up or from −8 down
# [10] = target: NADPH oxidase 5 (Homo sapiens) (UniProt Q96PH1); experiment: NOX5-dependent H2O2 signal modulators, primary screen, NOX inhibitor project, cell-based, HEK293-NOX5, Amplex Red fluorescence (AID 1161); details: HEK293-NOX5, ionomycin, 45 min, higher = more signal
# [11] = A549 cell viability effects, profiling panel, calcein-AM fluorescence, 48 h, basal (AID 1162); details: higher = more signal; further: test concentration not given here
# [12] = adipocyte viability effects, profiling panel, cell-based, 3T3-L1 adipocytes, calcein-AM fluorescence, 48 h, basal (AID 1163); details: 3T3-L1 adipocytes viability, higher = more signal; further: test concentration not given here
# [13] = HepG2 cell viability effects, profiling panel, calcein-AM fluorescence, 48 h, basal (AID 1164); details: higher = more signal; further: test concentration not given here
# [14] = MM1S cell viability effects, profiling panel, calcein-AM fluorescence, 48 h, basal (AID 1165); details: higher = more signal;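 further: viability of MM1S multiple myeloma cells under basal unstimulated conditions; test concentration not given here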
# [15] = basal RPMI8226 viability, no added stimulus, profiling panel, cell-based, calcein-AM fluorescence, 48 h, PK04 Diversity Set (AID 1166); details: RPMI8226 myeloma viability, higher = more signal;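 further: cells grown under basal conditions without added stimulus; test concentration not given here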
# [16] = basal HepG2 mitochondrial membrane potential changes, profiling panel, cell-based, JC-1 fluorescence, 24 h, 100 nL compound (AID 1167); details: higher = more signal; further: test concentration not given here
# [17] = basal 3T3-L1 adipocyte mitochondrial potential changes, profiling panel, cell-based, JC-1 fluorescence, 3T3-L1 adipocytes, 24 h, 100 nL compound (AID 1168); details: JC-1 mitochondrial fluorescence, higher = more signal, called active from +8 up or from −8 down; further: test concentration not given here
# [18] = basal RPMI8226 mitochondrial membrane potential changes, profiling panel, cell-based, JC-1 fluorescence, 24 h, 100 nL compound (AID 1169); details: RPMI8226 myeloma, JC-1 mitochondrial potential fluorescence, higher = more signal; further: test concentration not given here
# [19] = basal MM1S mitochondrial membrane potential changes, profiling panel, cell-based, JC-1 fluorescence, 24 h, 100 nL compound (AID 1170); details: higher = more signal; further: test concentration not given here
# [20] = A549 lung cancer cell viability effects, profiling panel, resazurin fluorescence, 24 h, PK04 Diversity Set (AID 1171); details: higher = more signal, called active from +8 up or from −8 down; further: test concentration not given here
# NADPH oxidase 4 (Homo sapiens), sequence (Q9NPH5 whole entry, looked up): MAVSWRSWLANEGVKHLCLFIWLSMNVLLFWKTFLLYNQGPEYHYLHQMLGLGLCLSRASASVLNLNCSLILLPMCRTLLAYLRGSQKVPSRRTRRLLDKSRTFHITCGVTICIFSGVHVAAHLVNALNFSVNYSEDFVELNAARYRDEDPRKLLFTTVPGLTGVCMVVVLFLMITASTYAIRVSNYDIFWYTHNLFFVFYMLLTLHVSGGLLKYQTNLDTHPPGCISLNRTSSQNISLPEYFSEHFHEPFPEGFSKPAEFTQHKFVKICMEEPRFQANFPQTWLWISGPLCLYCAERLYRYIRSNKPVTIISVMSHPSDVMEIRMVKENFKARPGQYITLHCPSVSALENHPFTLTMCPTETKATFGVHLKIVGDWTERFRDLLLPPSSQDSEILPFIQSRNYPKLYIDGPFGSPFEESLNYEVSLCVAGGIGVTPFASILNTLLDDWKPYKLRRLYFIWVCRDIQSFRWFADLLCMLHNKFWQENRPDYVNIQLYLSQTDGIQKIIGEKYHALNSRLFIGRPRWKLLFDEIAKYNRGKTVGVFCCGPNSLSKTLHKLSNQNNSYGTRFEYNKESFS
# NADPH oxidase 2 (Homo sapiens), sequence (P04839 whole entry, looked up): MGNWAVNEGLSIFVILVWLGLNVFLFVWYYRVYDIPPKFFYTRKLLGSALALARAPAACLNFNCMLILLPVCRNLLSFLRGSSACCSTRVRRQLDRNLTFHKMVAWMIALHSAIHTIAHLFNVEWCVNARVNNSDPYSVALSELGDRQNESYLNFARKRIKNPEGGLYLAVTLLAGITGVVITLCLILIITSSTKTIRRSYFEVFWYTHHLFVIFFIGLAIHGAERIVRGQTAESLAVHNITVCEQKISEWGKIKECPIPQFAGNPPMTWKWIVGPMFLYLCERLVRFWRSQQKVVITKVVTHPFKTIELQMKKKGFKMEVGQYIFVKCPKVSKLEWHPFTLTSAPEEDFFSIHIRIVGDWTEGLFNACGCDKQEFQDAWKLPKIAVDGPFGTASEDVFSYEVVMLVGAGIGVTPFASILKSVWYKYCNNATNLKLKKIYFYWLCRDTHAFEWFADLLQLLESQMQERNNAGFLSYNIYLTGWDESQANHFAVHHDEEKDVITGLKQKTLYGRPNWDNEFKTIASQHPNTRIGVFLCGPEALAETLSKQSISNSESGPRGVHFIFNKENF
# NADPH oxidase 5 (Homo sapiens), sequence (Q96PH1 whole entry, looked up): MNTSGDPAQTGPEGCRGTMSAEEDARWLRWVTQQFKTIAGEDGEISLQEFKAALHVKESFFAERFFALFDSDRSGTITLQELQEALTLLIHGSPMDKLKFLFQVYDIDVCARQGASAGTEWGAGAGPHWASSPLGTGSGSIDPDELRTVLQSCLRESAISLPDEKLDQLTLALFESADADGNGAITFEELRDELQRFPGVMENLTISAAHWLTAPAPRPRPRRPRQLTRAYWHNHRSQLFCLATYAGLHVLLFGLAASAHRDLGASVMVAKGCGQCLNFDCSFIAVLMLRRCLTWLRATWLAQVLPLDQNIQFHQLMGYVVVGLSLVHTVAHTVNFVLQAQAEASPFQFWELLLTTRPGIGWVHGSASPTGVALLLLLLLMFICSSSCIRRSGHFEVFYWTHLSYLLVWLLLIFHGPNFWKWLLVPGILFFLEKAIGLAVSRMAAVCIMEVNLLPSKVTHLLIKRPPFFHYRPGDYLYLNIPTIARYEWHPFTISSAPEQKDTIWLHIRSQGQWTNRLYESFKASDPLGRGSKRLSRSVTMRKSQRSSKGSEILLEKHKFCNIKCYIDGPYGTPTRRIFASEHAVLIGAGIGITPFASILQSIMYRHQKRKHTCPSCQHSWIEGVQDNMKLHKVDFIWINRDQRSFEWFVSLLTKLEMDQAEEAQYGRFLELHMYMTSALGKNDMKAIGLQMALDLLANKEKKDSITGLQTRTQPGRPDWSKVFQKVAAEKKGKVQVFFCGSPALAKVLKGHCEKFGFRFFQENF
Structure (SMILES),z-score [1],composite z-score [2],z-score [3],z-score [4],z-score [5],z-score [6],z-score [7],z-score [8],z-score [9],z-score [10],z-score [11],z-score [12],z-score [13],z-score [14],z-score [15],z-score [16],z-score [17],z-score [18],z-score [19],z-score [20]
Cc1ccc(S[C@]2(C(=O)NCCN3CCOCC3)CC(=O)N(C3CCCCC3)[C@@H]2c2ccc(CO)cc2I)cc1,0.465 (inactive),-0.174,6.63 (inactive),0.86 (inactive),1.68 (inactive),0.622 (inactive),-0.439,0.832 (inactive),0.11 (inactive),2.6,0.312,0.0138,0.293,-2.42,-2.46,2.54,0.11 (inactive),-0.457,-1.53,2.04 (inactive)
COC(=O)c1ccc([C@H](NC(=O)c2ccccc2)[C@]2(C)C[C@H]2C2CCCCC2)cc1,-2.26 (inactive),0.718,8.84 (active),1.56 (inactive),-0.281 (inactive),0.692 (inactive),0.0094,0.0662 (inactive),-0.602 (inactive),1.22,-0.844,-1.92,-0.949,-0.831,-0.733,-1.15,-1.16 (inactive),0.624,-1.33,0.768 (inactive)
COCCOC(=O)N1C(=O)[C@@]2(c3cc(C#CCCO)ccc31)[C@H](c1ccccc1OCCO)N1[C@H](c3ccccc3)[C@H](c3ccccc3)OC(=O)[C@H]1[C@@H]2C(=O)N1CCc2cc(OC)c(OC)cc2C1,0.891 (inactive),0.265,2.43 (inactive),1.97 (inactive),0.276 (inactive),1.12 (inactive),0.199,1.15 (inactive),1.15 (inactive),0.0359,1.14,0.251,1.37,0.713,0.503,1.13,0.808 (inactive),-0.361,-1.04,0.646 (inactive)
Cc1ccc(S[C@]2(C(=O)NCCCN(C)C)CC(=O)N(Cc3ccccc3Cl)[C@@H]2c2ccc(CO)cc2I)cc1,1.02 (inactive),-0.0573,4.18 (inactive),0.987 (inactive),0.524 (inactive),0.498 (inactive),-0.344,0.255 (inactive),-1.15 (inactive),1.78,0.171,0.908,-0.696,-2.41,-3.15,1.25,0.722 (inactive),-0.351,-0.984,0.515 (inactive)
CC#CCO[Si](C#CCCCCCC)(C(C)C)C(C)C,0.323 (inactive),-0.0501,0.0926 (inactive),-0.607 (inactive),-1.09 (inactive),0.283 (inactive),0.393,-1.27 (inactive),-0.681 (inactive),-3.5,-0.5,-0.381,-0.23,-1.52,-1.03,-1.15,-0.552 (inactive),-0.69,-1.3,0.518 (inactive)
COCCOC(=O)N1C(=O)[C@@]2(c3cc(C#Cc4ccc(OC)cc4)ccc31)[C@H](C(=O)N1CCCCCCC1)[C@H]1C(=O)O[C@H](c3ccccc3)[C@H](c3ccccc3)N1[C@@H]2c1ccccc1OCCO,0.0696 (inactive),2.74,0.688 (inactive),1.36 (inactive),0.286 (inactive),1.07 (inactive),-0.17,0.0983 (inactive),-0.0381 (inactive),0.724,-0.198,1.05,0.383,-0.197,-0.417,0.617,3.29 (inactive),-0.16,-0.845,0.122 (inactive)
CC(C)C[C@@H]1NC(=O)[C@H]2C[C@@H](C(=O)NCCCCCNC(=O)CS)[C@@H](c3ccc(O)cc3)N2C1=O,0.213 (inactive),-0.549,3.25 (inactive),0.945 (inactive),0.256 (inactive),0.277 (inactive),-0.277,1 (inactive),-0.828 (inactive),0.918,-0.286,0.709,-0.724,-1.04,-1.36,-0.686,-0.372 (inactive),-0.113,-0.611,-0.858 (inactive)
O=C1NC(=O)C2C1C=CC(C(O)c1ccc(F)cc1)N2Nc1ccccn1 (stereo not given),-1.99 (inactive),0.0378,1.02 (inactive),1.23 (inactive),-0.02 (inactive),0.753 (inactive),-0.727,-1.01 (inactive),-2.92 (inactive),-2.12,-1.12,-0.182,0.417,-0.416,-0.395,-1.53,-0.311 (inactive),0.734,0.247,-1.11 (inactive)
CCCCC(=C=CC[C@@H](O)c1cccc(OCCO)c1)C[C@@H](O)COCc1ccccc1,1.76 (inactive),-0.101,16.3 (active),1.3 (inactive),0.605 (inactive),-1.07 (inactive),2.58,-1.61 (inactive),-1.01 (inactive),-2.47,1.1,1.79,1.3,-1.21,0.286,-0.0343,0.436 (inactive),-0.785,-0.91,-0.0721 (inactive)
